Potency data for 97 molecules are collected here from PubChem BioAssay AID588856 (National Center for Advancing Translational Sciences (NCATS), 2011).

Each structure is given as a SMILES string. “And” between values parts separate entries of the source, which are not always exact repeats. Equal entries are not always repeated. Screen size: about 410,000 compounds; about 3,100 (0.76%) were called active. Entries that show only a call come without a potency. Calls follow the shape of the dose curve; as a rule, active = well fitted cell-killing curve with a large enough effect; inactive = no such curve, though single readings can be large or run the other way. Many of the other results were omitted from the sample, so actives are more common in it than they were. Some structures have more than one record in an assay (separate samples or runs), and their calls can disagree.
Potency is read from the fitted curve at half-maximal effect.

This assay can be described thus: qHTS for Inhibitors of TGF-b: Cytotox Counterscreen. The following applies: HepG2 CAGA-GFP viability, ATP luminescence, 18 h; series mostly up to 46.1 µM. The procedure, abridged:
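CellTiter-Glo luminescence gave cytotoxicity after 18 hours at 37 degrees C. The cells were HepG2 CAGA-GFP in 1% FBS DMEM, stimulated with 500 pg/mL TGF-beta after compound addition. %Activity was normalised to no-cell wells (complete cell-killing) and DMSO (no toxicity), and curves were fitted and classified.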
A general note: Quantitative high-throughput screening tests each substance at several concentrations.
Consider `CCCc1cc(-c2nc(-c3ccc(C)cc3)cs2)ccn1`, for which the Potency was 10 µM (active).

Turning to `COc1cc(OC)c(OC)cc1/C=C1\C=Cc2ccccc21`, the Potency entry was “inactive”.

On to `CCCCC(=O)N(C)c1c(CC)nc2c(OCc3ccc(Cl)cc3Cl)cccn12`, for which the Potency is 12.6 µM (active).

On to `Cc1cccc(NC(=O)Nc2ccc3c(c2)OCO3)n1`, for which the Potency was 22.4 µM (active).

For the molecule `COc1ccc(C2=Nn3c(nnc3-c3ccccc3OC)SC2)cc1OC1CCCC1`, the Potency was 17.8 µM (active).

`CCOCCCNC(=O)c1c(NC(=O)c2nc(SC)ncc2Cl)sc2c1CCCC2`: the Potency result was “inactive”.

Regarding `CC(=O)c1ccc[n+](C(C)CCC(C)[n+]2cccc(C(C)=O)c2)c1` (configuration not stated), the Potency entry is “inactive”.

As for `O=C(O)c1c(Br)c(Br)c(Br)c(Br)c1C1c2ccc(O)cc2Oc2cc(O)ccc21`, the Potency result is “inactive”.

Take `CCOC(=O)c1c(C)oc2nc(C)nc(N(CC(C)C)CC(C)C)c12`: the Potency entry is “inactive”.

As for `O=C(c1c(Cl)cccc1Cl)N1CCN(c2cccc3[nH]ccc23)CC1`, the Potency is 0.447 µM (active).

For the molecule `Cc1ccc(S(=O)(=O)N(CCCN(C)C)Cc2ccc3c(c2)OCO3)cc1`, the Potency result is “inactive”.

For `Cc1ccc2c(=O)c(C(=O)c3cccc(Cl)c3)cn(CC(=O)NCc3ccccc3)c2n1`, the Potency result is “inactive”.

Turning to `CC1CCCCN1S(=O)(=O)c1ccc(F)c(C(=O)Nc2ccccc2C(F)(F)F)c1` (configuration not stated), the Potency result was “inactive”.

With `O=C(C1COc2ccccc2O1)N(Cc1cccnc1)c1nc2c(F)cc(F)cc2s1` (configuration not stated), the Potency entry was “inactive”.

Turning to `Cc1cccc(CSc2nc3ccncc3n2Cc2ccc(C(=O)O)cc2)c1`, the Potency entry was “inactive”.

Turning to `Cc1ccccc1Cn1c2ccccc2c2cnn(CC(=O)NCc3ccco3)c(=O)c21`, the Potency entry was “inactive”.

On to `c1ccc2cc3c(NCCN4CCOCC4)ccnc3cc2c1`, for which the Potency was 3.55 µM (active).

As to `C(=Nc1ccc(/C=C/c2ccnc3ccccc23)cc1)Nc1ccc(/C=C/c2ccnc3ccccc23)cc1`, the Potency entry is “inactive”.

On to `CCOc1ccc(NC(=O)CN(Cc2ccccc2)S(=O)(=O)c2ccc(Cl)cc2)cc1`, for which the Potency result was “inactive”.

On to `CN1CCN(/[N+]([O-])=N/Oc2ccc([N+](=O)[O-])cc2[N+](=O)[O-])CC1`, for which the Potency entry was “inactive”.

With `Cc1ccccc1NCC(=O)N/N=C\c1ccc([N+](=O)[O-])s1`, the Potency was 11.2 µM (active).

As for `CCCCOc1ccc(CN2C(=O)C(=O)c3cc(Br)cc(C)c32)cc1OC`, the Potency is 15.8 µM (active).

In the case of `O=C1c2ccccc2C(=O)N1c1ccc(S(=O)(=O)N2CCOCC2)c2ccccc12`, the Potency result is “inactive”.

As for `CCOc1ccc2nc(N3CCC(C(=O)Nc4cc(C)ccc4C)CC3)sc2c1`, the Potency result was “inactive”.

With `S=c1[nH]c(=S)c2n[nH]nc2[nH]1`, the Potency result was “inactive”.

In the case of `CCC1CCCCN1CCCNC(=O)c1cc2c(Cl)nc3ccccc3c2s1` (configuration not stated), the Potency result was “inactive and 12.6 µM (active)”.

With `CCn1c2ccccc2c2cc(NC(=O)COc3ccc(C)cc3C)ccc21`, the Potency result was “inactive”.

Regarding `O=C(OCc1nc2ccccc2[nH]1)C1CCCCC1`, the Potency entry was “inactive”.

Turning to `Cc1cccc(-n2ncc(C(=O)N3CCC(C)CC3)c2C2CCN(C(=O)OC(C)(C)C)CC2)c1`, the Potency result is “inactive”.

In the case of `CC(C)(C)OC(=O)N(Cc1ccco1)S(=O)(=O)c1ccccc1Br`, the Potency result was “inactive”.

For the molecule `Cc1ccc(-c2cc(C(F)(F)F)c(C#N)c(SCC(=O)Nc3ccccc3)n2)cc1`, the Potency entry was “inactive”.

Regarding `O=C(CC1NCCc2ccccc21)Nc1cccc(Cl)c1` (configuration not stated), the Potency entry is “inactive”.

Take `CC(=O)c1ccc(NC(=O)C2CCN(S(=O)(=O)c3c(C)noc3/C=C/c3ccc(C)cc3)CC2)cc1`: the Potency result was “inactive”.

For `Cc1ccc(S(=O)(=O)N(C)C)cc1NC(=O)c1ccccc1Br`, the Potency result was “inactive”.

With `Nc1ccccc1N`, the Potency entry was “inactive”.

`CC(C)(C)c1ccc(S(=O)(=O)Nc2ccc(O)c(Sc3nc4ccccc4s3)c2)cc1`: the Potency result is “inactive”.

On to `CCc1ccccc1N(C)C(=O)C1CCCN(c2ncnc3onc(-c4ccc(F)cc4)c23)C1` (configuration not stated), for which the Potency result is “inactive”.

Turning to `CS(=O)c1ccc(/C=C2\C=Cc3ccccc32)cc1` (configuration not stated), the Potency result is “inactive”.

Turning to `Cc1[nH]n(-c2ccccc2)c(=O)c1CCOC(=O)c1ccc(C(F)(F)F)cc1`, the Potency result is “inactive”.

`O=C(Nc1ccc(Cl)cc1)c1cnn2c1NC(=C1CC1)C=C2C(F)F`: the Potency entry was “inactive”.

Consider `CN(C)c1ccc(/C=C2\C=Cc3ccccc32)cc1Br`, for which the Potency entry was “inactive”.

As to `Cc1cccc(-n2ncc(Cl)c(Cl)c2=O)c1`, the Potency was 11.2 µM (active).

Turning to `Brc1ccc2c(c1)NC(c1cccnc1)=NC(c1ccccc1)=N2`, the Potency entry was “inactive”.

In the case of `Nc1ccc(/C=C/c2ccnc3ccccc23)c([N+](=O)[O-])c1`, the Potency entry is “inactive”.

Turning to `O=C(NCCCN1CCN(c2cccc(Cl)c2)CC1)c1nnc(Cc2ccc(F)cc2Cl)o1`, the Potency is 11.2 µM (active).

`CCC(C)CN1CCC(CO)(Cc2ccccc2Cl)CC1` (configuration not stated): the Potency result was “inactive”.

On to `CC(=O)OCC(NC(=O)C(Cc1ccccc1)NC(=O)OC(C)(C)C)C1OC(n2ccc(=O)[nH]c2=O)C(OC(C)=O)C1OC(C)=O` (configuration not stated), for which the Potency entry is “inactive”.

For `O=C(Cn1c(=O)n(-c2ccc(F)cc2)c(=O)c2sccc21)Nc1cccc(C(F)(F)F)c1`, the Potency result was “inactive”.

With `COc1ccc(CC(N)c2csc(NC(=O)NC(c3ccccc3)c3ccccc3)n2)cc1` (configuration not stated), the Potency is 12.6 µM (active).

Consider `O=C(COc1cccc(F)c1)Oc1ccc(C(=O)c2ccccc2)cc1`, for which the Potency entry was “inactive”.

As to `COc1ccc(C(=O)/C=C/c2cccnc2)c(OC)c1`, the Potency is 15.8 µM (active).

On to `O=C(NCc1nnnn1-c1ccc(Cl)cc1)c1ccc([N+](=O)[O-])o1`, for which the Potency result was “inactive”.

For the molecule `CN(N=O)c1ccc(C=C2c3ccccc3-c3ccccc32)cc1`, the Potency result is “inactive”.

With `COc1ccc(-c2nc3cnccn3c2NC2CCCCC2)cc1-c1cccc(Cl)c1`, the Potency was 12.6 µM (active).

For `O=C(Cn1cc(/C=N/NC(=O)c2cccc(C(F)(F)F)c2)c2ccccc21)Nc1ccc(F)cc1`, the Potency entry is “inactive”.

In the case of `COc1ccc(-c2cc(C(=O)NCc3cc(OC)c(OC)c(OC)c3)[nH]n2)cc1`, the Potency entry is “inactive”.

Take `O=C(O)C1=C/C(=C/C=[N+]2c3cc(O)c(O[C@H]4OC(CO)[C@@H](O)[C@@H](O)[C@@H]4O)cc3C[C@@H]2C(=O)[O-])C[C@H](C(=O)O)N1` (some centres not stated): the Potency result was “inactive”.

With `CN(C)Cc1cn(-c2ccccc2)nc1-c1ccccc1`, the Potency result was “inactive”.

Regarding `CCC(C)N(c1ccc(/C=C/c2ccnc3ccccc23)cc1)C(C)CC` (configuration not stated), the Potency result was “inactive”.

For the molecule `Cc1nc2nc(SCC(=O)NC3CCC(C)CC3)nn2c(C)c1Cc1ccccc1Cl` (configuration not stated), the Potency entry was “inactive”.

As for `CCc1ccc(-c2nn(-c3ccccc3C)cc2C(=O)N2CCN(C3CCS(=O)(=O)C3)CC2)cc1` (configuration not stated), the Potency entry is “inactive”.

Regarding `CN(Cc1ccccc1)CC(O)COc1ccc(CNCc2cc3ccccc3s2)cc1` (configuration not stated), the Potency is 11.2 µM (active).

On to `CCOc1ccc(-c2n[nH]c3c2C(c2ccccc2OC)N(c2ccc(Br)cc2)C3=O)cc1` (configuration not stated), for which the Potency entry was “inactive”.

As for `CN(C)C1=NC[C@H](Cc2ccccc2)N1CCc1ccc(F)cc1`, the Potency result was “inactive”.

As for `COC(=O)c1ccc(NC(=O)CN(c2ccc(C)cc2)S(=O)(=O)c2c(C)n[nH]c2C)cc1`, the Potency entry is “inactive”.

`COc1cc(/C=N/O)cc(Br)c1OS(=O)(=O)c1ccc(C)cc1`: the Potency is 12.6 µM (active).

On to `Oc1ccc(Cl)cc1C1C=C(c2ccc3c(c2)OCO3)NC(c2ccc(F)c(Br)c2)N1` (configuration not stated), for which the Potency entry is “inactive”.

`O=C(Nc1nc2ccc(F)cc2s1)c1nc(SCc2ccccc2F)ncc1Cl`: the Potency entry was “inactive”.

Turning to `CCc1ccc2oc(-c3ccc(NC(=O)c4cc5ccccc5o4)cc3)nc2c1`, the Potency result is “inactive”.

Consider `COc1ccccc1CNC(=O)c1cc(-c2cc(Cl)ccc2C)n[nH]1`, for which the Potency entry is “inactive”.

For the molecule `COc1ccc(-c2nc3ccc(C(=O)NCc4ccc(C)cc4)cc3nc2-c2ccc(OC)cc2)cc1`, the Potency result is “inactive”.

For `COc1ccc(Nc2ncc(C(=O)Nc3cc(C)ccc3OC)c3ccccc23)cc1`, the Potency entry was “inactive”.

For the molecule `Oc1ccccc1-c1nc(/C=C/c2ccc(F)cc2)no1`, the Potency entry is “inactive”.

For `COc1cccc(NC(=O)CSc2cc(=O)n(C)c3ccc(Cl)cc23)c1`, the Potency result is “inactive”.

Consider `OCc1cnc(SCc2ccc(F)cc2)n1Cc1ccc(F)cc1`, for which the Potency entry is “inactive”.

As to `COc1ccc(NC(=O)Nc2cccc(-c3noc(C)n3)c2)cc1`, the Potency entry is “inactive”.

As to `Cc1ccc2nc(N3CCN(c4cccc(Cl)c4)CC3)c3nnnn3c2c1`, the Potency result was “inactive”.

Take `N=c1n(Cc2ccc(Cl)cc2)c2ccccc2n1CC(O)c1ccco1` (configuration not stated): the Potency is 12.6 µM (active).

For the molecule `CCN(CC)/[N+]([O-])=N/Oc1cc(O/[N+]([O-])=N/N2CCCC2CO)c([N+](=O)[O-])cc1[N+](=O)[O-]` (configuration not stated), the Potency entry is “inactive”.

Take `Cc1cccc(NC(=O)Cn2c(=O)n(CCC(C)C)c(=O)c3cccnc32)c1`: the Potency entry was “inactive”.

For the molecule `Cc1cc(C)cc(Nc2ncnc3onc(-c4ccc(F)cc4)c23)c1`, the Potency entry is “inactive”.

As to `CCOC(=O)c1cnc2nc(SCc3ccccc3Cl)[nH]n2c1=O`, the Potency was 2.82 µM (active).

In the case of `CCc1ccc(OCCCn2c(CCCNC(=O)C3CCCCC3)nc3ccccc32)cc1`, the Potency result was “inactive”.

Take `Cc1sc2ncn(CC(=O)N3CCN(c4ccc(F)cc4)CC3)c(=O)c2c1S(=O)(=O)N1CCN(c2ncccn2)CC1`: the Potency result is “inactive”.

Consider `CCc1ccc(NC(=O)c2cc3c(=O)n(Cc4cccnc4)ccc3nc2C)cc1`, for which the Potency result was “inactive”.

For `CCCCC(=O)N(C)c1c(CC)nc2c(OCc3ccc(S(C)(=O)=O)cc3)cccn12`, the Potency result was “inactive”.

With `Cc1cccc(-c2nnc(SC(C)C(=O)Nc3ccccc3)n2C)c1` (configuration not stated), the Potency result is “inactive”.

Regarding `CCc1ccc(C(=O)CC2(O)C(=O)N(CCc3ccccc3)c3ccc(Br)cc32)cc1` (configuration not stated), the Potency is 14.1 µM (active).

With `COc1cc(OC)cc(C(=O)Nc2ccc3nc(Nc4cccc(C(F)(F)F)c4)cc(C)c3c2)c1`, the Potency result is “inactive”.

`Cc1ccc(C)c(OCC(=O)Nc2sc3c(c2C#N)CCCC3)c1C`: the Potency result was “inactive”.

`O=C(c1ccco1)N(Cc1cccs1)c1ccc(O)cc1`: the Potency entry was “inactive”.

With `CCn1c(CC(=O)Nc2ccc(C)cc2)nnc1SCC(=O)Nc1nc(C)cs1`, the Potency entry was “inactive”.

Turning to `COc1ccc(-c2nc(=N)sn2-c2ccccc2)cc1`, the Potency entry is “inactive”.

For `CCOc1ccccc1C(=O)NC1(C(F)(F)F)NC(=O)N(CCc2ccc(OC)c(OC)c2)C1=O` (configuration not stated), the Potency result is “inactive”.

Consider `CCC(=O)c1ccc(N2CCN(C(=O)c3cc([N+](=O)[O-])ccc3F)CC2)c(F)c1`, for which the Potency result is “inactive”.

In the case of `CCCN(CCC)CCCNC(=O)Cn1ncc2c3ccccc3n(Cc3ccccc3)c2c1=O`, the Potency result is “inactive”.

As to `Cc1ccc(CNC(=O)CCc2c(C)nn(-c3ccc(N4CCCC4)nn3)c2C)cc1`, the Potency entry was “inactive”.
